The record followed here is PubChem BioAssay.

Assay [1] is described as follows: binders of probe aFSTL3 on microarray, primary screen, stem cell growth factor project, biochemical, small-molecule microarray, fluorescence 635/667 (AID 1064).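 Further: measures binding of the biotinylated anti-FSTL3 antibody to printed compounds.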 The settings on record: higher = more signal.
Assay [2] can be described thus: binders from COS7 lysate, DM2A8 probe, primary screen, torsin A project, cell lysate, small-molecule microarray, fluorescence 635/667 (AID 1065). The settings on record: higher = more signal, COS7 lysate expressing mutant human TOR1A.
Assay [3] in a line: binders of probe aFGF2 on microarray, primary screen, stem cell growth factor project, biochemical, small-molecule microarray, fluorescence 635/667 (AID 1067).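 Further: measures binding of biotinylated aFGF2 protein to printed compounds on slides; z-score merges feature fluorescence and signal-to-noise across triplicate slides.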 The settings on record: higher = more signal.
Assay [4] can be described thus: binders of probe aFGF10 on microarray, primary screen, stem cell growth factor project, biochemical, small-molecule microarray, fluorescence 635/667 (AID 1071).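 Further: score merges 667 nm spot intensity and signal to noise from triplicate slides.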 The settings on record: higher = more signal.
Assay [5] deals with Neurogenic locus notch homolog protein 2 (Homo sapiens) (UniProt Q04721). Kind of assay: Notch2 binders on small-molecule microarrays, primary screen, biochemical, small-molecule microarray, 635 nm fluorescence, stem cell growth factors (AID 1073). The settings on record: Notch2 binding, higher = more signal.
Neurogenic locus notch homolog protein 2 (Homo sapiens), sequence (Q04721 whole entry, looked up, canonical isoform): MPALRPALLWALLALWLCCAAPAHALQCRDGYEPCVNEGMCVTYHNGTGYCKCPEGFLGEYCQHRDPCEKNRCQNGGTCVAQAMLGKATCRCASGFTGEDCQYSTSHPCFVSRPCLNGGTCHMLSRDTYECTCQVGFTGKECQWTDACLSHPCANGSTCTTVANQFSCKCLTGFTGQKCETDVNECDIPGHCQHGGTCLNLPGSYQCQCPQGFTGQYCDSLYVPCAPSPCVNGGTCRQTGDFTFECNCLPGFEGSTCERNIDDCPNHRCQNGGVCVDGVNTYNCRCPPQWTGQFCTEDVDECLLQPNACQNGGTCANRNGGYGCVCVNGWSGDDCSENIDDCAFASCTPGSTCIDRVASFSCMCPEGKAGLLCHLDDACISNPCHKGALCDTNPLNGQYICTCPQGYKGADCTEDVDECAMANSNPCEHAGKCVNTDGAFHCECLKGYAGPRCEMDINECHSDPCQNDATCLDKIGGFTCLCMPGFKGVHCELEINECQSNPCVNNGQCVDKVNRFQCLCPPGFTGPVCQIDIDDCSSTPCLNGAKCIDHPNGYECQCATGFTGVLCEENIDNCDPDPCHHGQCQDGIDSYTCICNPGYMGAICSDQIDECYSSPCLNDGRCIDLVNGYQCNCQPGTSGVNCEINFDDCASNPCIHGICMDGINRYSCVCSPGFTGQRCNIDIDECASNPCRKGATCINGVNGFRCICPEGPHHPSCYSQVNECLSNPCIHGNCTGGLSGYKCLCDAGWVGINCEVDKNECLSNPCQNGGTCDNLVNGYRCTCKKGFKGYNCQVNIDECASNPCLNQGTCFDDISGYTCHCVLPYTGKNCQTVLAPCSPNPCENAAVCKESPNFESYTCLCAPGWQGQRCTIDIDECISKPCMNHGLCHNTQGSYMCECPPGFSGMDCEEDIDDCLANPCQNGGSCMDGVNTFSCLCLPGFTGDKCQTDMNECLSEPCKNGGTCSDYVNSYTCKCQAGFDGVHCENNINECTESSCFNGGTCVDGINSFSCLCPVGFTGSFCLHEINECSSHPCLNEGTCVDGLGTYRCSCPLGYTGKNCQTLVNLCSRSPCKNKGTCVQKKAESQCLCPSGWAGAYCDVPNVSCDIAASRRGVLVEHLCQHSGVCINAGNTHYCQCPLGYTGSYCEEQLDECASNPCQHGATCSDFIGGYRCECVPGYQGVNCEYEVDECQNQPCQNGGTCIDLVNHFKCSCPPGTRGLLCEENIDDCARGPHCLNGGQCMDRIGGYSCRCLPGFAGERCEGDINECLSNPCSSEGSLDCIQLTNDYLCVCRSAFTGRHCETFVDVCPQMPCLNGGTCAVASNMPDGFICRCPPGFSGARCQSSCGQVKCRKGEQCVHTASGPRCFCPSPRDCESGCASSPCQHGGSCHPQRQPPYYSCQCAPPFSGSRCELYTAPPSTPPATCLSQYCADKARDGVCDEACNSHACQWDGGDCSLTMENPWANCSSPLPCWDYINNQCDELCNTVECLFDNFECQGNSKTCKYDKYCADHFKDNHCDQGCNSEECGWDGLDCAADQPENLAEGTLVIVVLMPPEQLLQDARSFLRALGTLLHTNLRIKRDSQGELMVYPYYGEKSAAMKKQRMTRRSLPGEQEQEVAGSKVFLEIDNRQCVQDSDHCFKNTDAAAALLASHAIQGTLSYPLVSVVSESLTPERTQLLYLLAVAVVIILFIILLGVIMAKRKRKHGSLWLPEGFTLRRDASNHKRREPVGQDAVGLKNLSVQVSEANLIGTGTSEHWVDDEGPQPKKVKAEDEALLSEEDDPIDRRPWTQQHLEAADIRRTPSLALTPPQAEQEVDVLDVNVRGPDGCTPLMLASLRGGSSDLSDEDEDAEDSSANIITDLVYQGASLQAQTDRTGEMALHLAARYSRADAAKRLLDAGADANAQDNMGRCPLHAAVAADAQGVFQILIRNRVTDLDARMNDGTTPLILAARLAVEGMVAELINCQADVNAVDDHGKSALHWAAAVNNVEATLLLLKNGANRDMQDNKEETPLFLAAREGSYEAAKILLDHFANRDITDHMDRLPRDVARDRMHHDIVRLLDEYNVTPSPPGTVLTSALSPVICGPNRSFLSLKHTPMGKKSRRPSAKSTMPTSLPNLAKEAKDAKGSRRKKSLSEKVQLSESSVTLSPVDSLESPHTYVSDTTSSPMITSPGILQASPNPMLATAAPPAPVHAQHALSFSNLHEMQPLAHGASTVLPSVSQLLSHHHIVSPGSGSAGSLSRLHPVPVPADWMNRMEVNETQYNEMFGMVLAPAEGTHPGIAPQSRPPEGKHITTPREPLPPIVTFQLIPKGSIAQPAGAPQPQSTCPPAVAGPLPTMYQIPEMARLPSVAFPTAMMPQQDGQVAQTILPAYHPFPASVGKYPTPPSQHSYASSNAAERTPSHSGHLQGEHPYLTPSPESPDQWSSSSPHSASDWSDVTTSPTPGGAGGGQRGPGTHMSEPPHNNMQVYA
Assay [6] deals with Pro-neuregulin-1, membrane-bound isoform (Homo sapiens) (UniProt Q02297). Kind of assay: NRG1 binders on small-molecule microarrays, primary screen, psychiatric disease protein project, biochemical, small-molecule microarray, fluorescence 635/667 (AID 1075).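 Further: score combines 667 nm spot fluorescence with signal to noise.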 Conditions: NRG1 binding, 635 nm fluorescence, higher = more signal.
Pro-neuregulin-1, membrane-bound isoform (Homo sapiens), sequence (Q02297 whole entry, looked up, the tested form may be a part, canonical isoform): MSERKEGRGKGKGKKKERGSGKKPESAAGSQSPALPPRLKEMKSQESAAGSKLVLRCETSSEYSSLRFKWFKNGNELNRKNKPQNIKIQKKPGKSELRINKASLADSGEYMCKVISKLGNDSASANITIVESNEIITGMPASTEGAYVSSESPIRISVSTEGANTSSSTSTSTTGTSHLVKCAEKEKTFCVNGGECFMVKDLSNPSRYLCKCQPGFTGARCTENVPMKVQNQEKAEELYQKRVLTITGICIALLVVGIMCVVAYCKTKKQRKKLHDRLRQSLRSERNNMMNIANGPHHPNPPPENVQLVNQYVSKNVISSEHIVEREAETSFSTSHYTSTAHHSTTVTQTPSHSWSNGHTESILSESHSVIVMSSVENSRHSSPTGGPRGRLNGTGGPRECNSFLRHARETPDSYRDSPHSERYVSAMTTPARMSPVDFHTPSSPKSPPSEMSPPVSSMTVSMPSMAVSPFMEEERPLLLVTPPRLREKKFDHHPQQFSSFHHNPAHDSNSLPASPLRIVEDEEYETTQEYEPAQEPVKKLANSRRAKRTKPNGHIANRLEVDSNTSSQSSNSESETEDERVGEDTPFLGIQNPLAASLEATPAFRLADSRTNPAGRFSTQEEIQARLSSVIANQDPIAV
In assay [7] the test system is Neuregulin-1 EGF-like domain. Put plainly: binders of neuregulin-1 EGF-like domain, primary screen, biochemical, small-molecule microarray, 635 nm fluorescence (AID 1081).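 Further: binding of the protein to compounds printed on small-molecule microarray slides.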 Conditions: small-molecule microarray binding, higher = more signal.
Assay [8] in a line: FRG1 promoter luciferase signal modulators, primary screen, FRG1 inhibition for FSHD, cell-based, C2C12 myotubes, firefly/Renilla luciferase, luminescence (AID 1084). Conditions: higher = more signal, called active from +8 up or from −8 down.
Assay [9] can be described thus: binders of probe aFST on microarray, primary screen, stem cell growth factor project, biochemical, small-molecule microarray, fluorescence 635/667 (AID 1086).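 Further: score merges 667 nm fluorescence with signal-to-noise of each printed compound spot.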 Conditions: higher = more signal.
Assay [10] in a line: binders of probe aHhip on microarray, primary screen, stem cell growth factor project, biochemical, small-molecule microarray, fluorescence 635/667 (AID 1087).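 Further: score merges spot fluorescence at 667nm with spot signal to noise ratio.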 The settings on record: higher = more signal.

The source made the active and inactive calls.

For `COCCn1c(C(=O)N2CCCC2)cc2c1C[C@H]1CN(C(=O)c3ccccc3)[C@@](Cc3ccc(F)cc3)(C(=O)OC)[C@@H]21`, the composite z-score in assay [1] was 0.123; in [2] it was 0.214; in assay [3], 0.24; in assay [4], 0.252; in [5] it was 1.41; in [6] it was 1.81. Further, the figures for the composite z-score in [7], in assay [9] and in assay [10] were 0.997, 0.77 and 0.0078, respectively. Further, the z-score in [8] is 2.89 (inactive).

Take `CN(C)CCCCCCNC(=O)[C@@H]1C[C@@H]2C(=O)N[C@@H](CCCCN)C(=O)N2[C@@H]1c1cccc(OCCO)c1`: the composite z-score in assay [1] worked out at 3.04; in assay [2] it was 2.4; in [3], 0.862; in assay [4], 1.13; in assay [5] it was 1.05; in assay [6], 2.75. Further, the composite z-score in assay [7] was found to be 1.52; in [9], 3.58; in assay [10] it was 1.72. Besides, the z-score in [8] is 0.718 (inactive).

With `COc1ccc(C(O)C2C=CC3C(=O)NC(=O)C3N2Nc2ccccn2)cc1` (stereo not given), the composite z-score was -0.0118 in assay [1]; -0.765 in assay [2]; 0.0143 in assay [3]; 0.585 in assay [4]; 0.891 in assay [5]; 0.843 in assay [6]. The composite z-score in assay [7] was 0.844; in assay [9], 0.357; in [10] it was -0.159. Moreover, the z-score in assay [8] was 1 (inactive).

In the case of `CC(C)C[C@@H]1NC(=O)[C@H]2C[C@@H](C(=O)NCCCCCCN(C)C)[C@@H](c3ccc(O)cc3)N2C1=O`, the composite z-score in assay [1] is -0.0795; in assay [2], 1.44; in assay [3], -0.0366; in assay [4], 1.16; in [5], 0.285; in assay [6] it was 0.717. Further, the composite z-score in assay [7] was found to be 1.48; in assay [9], 0.0151; in assay [10], 0.0274. The z-score in [8] is 3.69 (inactive).

For `CN1C(=O)C2C=CC(C(O)c3ccc(I)cc3)N(N3CCCCC3)C2C1=O` (stereo not given), the composite z-score was determined as 0.151 in [1]; 0.235 in assay [2]; 0.0671 in [3]; 1.09 in [4]; 1.71 in [5]; 1.73 in [6]. The values for the composite z-score in assay [7], in assay [9] and in assay [10] were 1.27, 1.4 and -0.0346, respectively. For the same compound, the z-score in assay [8] was 1.14 (inactive).

With `C=C(COC)/C(=C/C[C@@H](OC(C)=O)c1ccc(CO)o1)c1cnc2ccccc2c1`, the composite z-score in assay [1] is -0.258; in assay [2], 0.434; in [3] it was 0.0472; in [4], 1.11; in assay [5], 1.65; in [6] it was 1.02. In addition, the composite z-score was found to be 1.04 in assay [7], 0.408 in assay [9] and 0.364 in assay [10]. For the same compound, in assay [8], the z-score is 0.527 (inactive).

Turning to `C[N+](C)(C)CCCC[C@@H]1NC(=O)[C@@H]2C[C@H](C(=O)NCCCCCN)[C@H](c3cccc(OCCO)c3)N2C1=O`, the composite z-score in [1] was 0.6; in assay [2] it was 1.6; in [3] it was -0.0253; in assay [4], 0.506; in assay [5] it was 1.14; in assay [6], 2.15. For the same compound, the composite z-score in [7] was 1.08; in [9], 0.877; in [10], 0.161. Further, in assay [8], the z-score is -0.992 (inactive).

Turning to `Cc1ccc(S[C@]2(C(=O)NCCN3CCOCC3)CC(=O)N(Cc3ccccc3Cl)[C@@H]2c2ccc(CO)cc2)cc1`, the composite z-score in assay [1] was 0.268; in assay [2] it was -0.159; in assay [3], -0.0083; in assay [4], 0.701; in [5], -0.32; in [6], 0.956. Moreover, the composite z-score in [7] is 1.15; in assay [9], -0.0909; in [10], -0.0994. For the same compound, the z-score in assay [8] was -0.0709 (inactive).

On to `C=CCNC(=O)[C@H]1[C@@H]2C(=O)O[C@@H](c3ccccc3)[C@@H](c3ccccc3)N2[C@@H](c2ccc(OCCO)cc2)[C@]12C(=O)Nc1ccc(C#CC3=CCCCC3)cc12`, for which the composite z-score in [1] was -0.299; in assay [2], 0.218; in assay [3] it was 0.0703; in assay [4] it was 0.498; in assay [5], 1.05; in [6], 0.688. The composite z-score in assay [7] was 1.29; in assay [9] it was 0.233; in [10], -0.216. The z-score in [8] was -0.254 (inactive).

Turning to `C#CCN(CC=C(C)C)[C@H](CO)c1ccccc1`, the composite z-score in assay [1] is -0.418; in assay [2], 0.0737; in assay [3], -0.164; in assay [4] it was -0.078; in assay [5], 0.204; in assay [6], -0.223. Moreover, the composite z-score in assay [7] is -0.187; in assay [9], -0.0173; in assay [10] it was -0.199. In addition, in [8], the z-score was -0.154 (inactive).

On to `COC(=O)[C@@]1(Cc2ccc(OC)cc2)[C@H]2c3cc(C(=O)N4CCCC4)n(Cc4ccc(OC)c(OC)c4)c3C[C@H]2CN1C(=O)c1ccccc1`, for which the composite z-score turned out to be 1.65 in [1]; 0.188 in assay [2]; 0.636 in [3]; 0.199 in [4]; 1.72 in assay [5]; 2.16 in [6]. The values for the composite z-score in assay [7], in [9] and in [10] were 1.07, 1.74 and 0.319, respectively. The z-score in assay [8] was 2.25 (inactive).

Take `Cc1ccc(C(C)CC(O)C2C=CC3C(=O)N(C)C(=O)C3N2NC(=O)OC(C)(C)C)o1` (stereo not given): the composite z-score in assay [1] was -0.112; in assay [2], 0.6; in assay [3], 0.239; in assay [4], 0.687; in assay [5] it was 0.868; in assay [6], 1.67. Also, the composite z-score in [7] was 0.883; in assay [9], 0.889; in assay [10], -0.27. In addition, the z-score in [8] was 0.385 (inactive).

For `COC(=O)[C@@]1(Cc2ccc(OC)cc2)[C@H]2c3cc(C(=O)N(C)C)n(CCN4CNCC4=O)c3C[C@H]2CN1C(=O)c1ccccc1`, the composite z-score was 0.39 in assay [1]; 1.47 in assay [2]; 0.0432 in assay [3]; -0.0075 in assay [4]; 1.27 in assay [5]; 1.51 in [6]. The composite z-score in assay [7] was determined as 1.3; in [9] it was 0.384; in assay [10], 0.983. In addition, the z-score in assay [8] was 0.124 (inactive).

With `CC1CC/C=C\[C@H]2OC34C=CCN(Cn5nnc6ccccc65)C(=O)[C@H]3N(C(CO)C(C)C)C(=O)[C@@H]4C2C(=O)O1` (stereo not given in full), the composite z-score in assay [1] is 0.0351; in assay [2] it was -0.804; in assay [3], -0.175; in [4] it was -0.266; in assay [5], 0.145; in [6], 1.22. Moreover, the composite z-score is 1.42 in assay [7], -0.314 in [9] and 0.0505 in assay [10]. Also, the z-score in [8] is 0.298 (inactive).
